Assay results from PubChem BioAssay (Tox21).
Several values for one entry are separate records, joined by “and”; a condition that tells them apart may be missing. Identical values can stand only once. Results filed as inconclusive are left out. Where a call stands in place of a potency, no number is given. The source holds several records for some structures; these can differ, active in one and inactive in another. Activity calls are given as the source filed them. Unless noted, calls follow the shape of the dose curve; as a rule, active = well fitted curve in the direction sought with a large enough effect in the repeat runs; inconclusive = weak or mixed curves; inactive = no such curve, though single readings can be large; an effect the other way counts as inactive or inconclusive.

Assays:
[1] = target: Acetylcholinesterase (Homo sapiens) (UniProt P22303); assay: Acetylcholinesterase (AChE) small molecule antagonists: colormetric cell-based qHTS assay (AID 1347395; calls by dose curve; also: nearly all actives have a fitted effect of over 30% in size; also: potency is read from the fitted curve at half-maximal effect)
Outline: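 AChE inhibition read colorimetrically via DTNB–thiocholine in SH-SY5Y cells. Compound 30 min, substrate 90 min, both 37 C.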

[2] = target: Acetylcholinesterase (Homo sapiens) (UniProt P22303); assay: Acetylcholinesterase (AChE) small molecule antagonists: enzyme-based qHTS assay (AID 1347397; calls by dose curve; also: nearly all actives have a fitted effect of over 55% in size; also: potency is read from the fitted curve at half-maximal effect); conditions: Potency: AChE enzyme activity inhibition
Outline: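 In this quantitative HTS, compounds from the Tox21 10K collection were preincubated 30 min at ambient temperature with recombinant human AChE dispensed at 50 mU/mL. Hydrolysis of acetylthiocholine was then followed for 10 min by DTNB colour development.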

[3] = target: Acetylcholinesterase (Homo sapiens) (UniProt P22303); assay: Acetylcholinesterase (AChE) small molecule antagonists: enzyme-based qHTS assay with human liver microsomes (AID 1347399; calls by dose curve; also: nearly all actives have a fitted effect of over 60% in size; also: potency is read from the fitted curve at half-maximal effect); conditions: Potency: qHTS inhibition
Outline: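 Recombinant human AChE (50 mU/mL in the enzyme mix) and human liver microsomes (0.25 mg/mL final) were preincubated with compound and NADPH (0.25 mg/mL final) for 30 min at 37 C. Acetylthiocholine/DTNB was then added; thiocholine was read colorimetrically after 10 min at room temperature.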

[4] = target: Cytochrome P450 2D6 (Homo sapiens) (UniProt P10635); assay: Cytochrome P450 Family 2 Subfamily D Member 6 (CYP2D6) small molecule antagonists: luciferase reporter qHTS assay (AID 1671196); also: nearly all actives have a fitted effect of over 50% in size; also: potency is read from the fitted curve at half-maximal effect
Outline: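 Enzyme and proluciferin substrate were first combined with test chemical for 10 min at room temperature. Adding NADPH regeneration solution started a 1 h reaction, stopped with luciferin detection reagent and read by luminescence 20 min later.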

[5] = target: Cytochrome P450 2C19 (Homo sapiens) (UniProt P33261); assay: Cytochrome P450 Family 2 Subfamily C Member 19 (CYP2C19) small molecule antagonists: luciferase reporter qHTS assay (AID 1671197); also: nearly all actives have a fitted effect of over 65% in size; also: potency is read from the fitted curve at half-maximal effect
Outline: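 Quantitative high-throughput screen of the Tox21 library using CYP2C19 with proluciferin substrate. Reaction: NADPH regeneration, 37C, 1 h, after 10 min compound preincubation at room temperature. Readout: luminescence.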

[6] = target: Cytochrome P450 2C9 (Homo sapiens) (UniProt P11712); assay: Cytochrome P450 Family 2 Subfamily C Member 9 (CYP2C9) small molecule antagonists: luciferase reporter qHTS assay (AID 1671198); also: nearly all actives have a fitted effect of over 50% in size; also: potency is read from the fitted curve at half-maximal effect
Outline: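 P450-Glo proluciferin substrate with CYP2C9 enzyme; 10 min RT preincubation, then NADPH regeneration 1 h at 37C; luciferin detection reagent 20 min RT, luminescence in relative luminescence units.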

[7] = target: Cytochrome P450 1A2 (Homo sapiens) (UniProt P05177); assay: Cytochrome P450 Family 1 Subfamily A Member 2 (CYP1A2) small molecule antagonists: luciferase reporter qHTS assay (AID 1671199); also: nearly all actives have a fitted effect of over 50% in size; also: potency is read from the fitted curve at half-maximal effect
Outline: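 Compounds were incubated with CYP1A2 and a luminogenic proluciferin substrate for 10 min at room temperature before the reaction was started with NADPH regeneration solution. After 1 h, detection reagent was added and light output, proportional to CYP activity, was recorded.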

[8] = target: Voltage-gated inwardly rectifying potassium channel KCNH2 (Homo sapiens) (UniProt Q12809); assay: Human Ether-a-go-go-Related Gene (hERG) channel small molecule antagonists: fluorescence cell-based qHTS assay (AID 1671200); also: nearly all actives have a fitted effect of over 50% in size; also: potency is read from the fitted curve at half-maximal effect
Outline: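 Kinetic two-minute fluorescence traces, sampled at 1 s, were collected following thallium stimulus of U2OS cells (1000 per well) that had been cultured overnight at 37 C and loaded with FluxOR II.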

[9] = target: Cytochrome P450 3A4 (Homo sapiens) (UniProt P08684); assay: Cytochrome P450 Family 3 Subfamily A Member 4 (CYP3A4) small molecule antagonists: luciferase reporter qHTS assay (AID 1671201); also: nearly all actives have a fitted effect of over 50% in size; also: potency is read from the fitted curve at half-maximal effect
Outline: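 Proluciferin-to-luciferin conversion by CYP3A4, NADPH-regenerated, 1 h RT; luminescence read as RLU. Ketoconazole as control.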

[10] = target: Acetylcholinesterase (Homo sapiens) (UniProt P22303); assay: Acetylcholinesterase (AChE) small molecule antagonists: fluorescence cell-based qHTS assay (AID 1347398; calls by dose curve; also: nearly all actives have a fitted effect of over 50% in size); conditions: Potency: AChE activity
Outline: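 Cells (SH-SY5Y) attached overnight, were dosed with compound or DMSO vehicle for 30 min at 37 C, and then incubated 40 min at room temperature with acetylthiocholine and Thiolite Green; green fluorescence indexed AChE activity.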

Chain of Cytochrome P450 2C9 (Homo sapiens) (P11712 whole entry, looked up): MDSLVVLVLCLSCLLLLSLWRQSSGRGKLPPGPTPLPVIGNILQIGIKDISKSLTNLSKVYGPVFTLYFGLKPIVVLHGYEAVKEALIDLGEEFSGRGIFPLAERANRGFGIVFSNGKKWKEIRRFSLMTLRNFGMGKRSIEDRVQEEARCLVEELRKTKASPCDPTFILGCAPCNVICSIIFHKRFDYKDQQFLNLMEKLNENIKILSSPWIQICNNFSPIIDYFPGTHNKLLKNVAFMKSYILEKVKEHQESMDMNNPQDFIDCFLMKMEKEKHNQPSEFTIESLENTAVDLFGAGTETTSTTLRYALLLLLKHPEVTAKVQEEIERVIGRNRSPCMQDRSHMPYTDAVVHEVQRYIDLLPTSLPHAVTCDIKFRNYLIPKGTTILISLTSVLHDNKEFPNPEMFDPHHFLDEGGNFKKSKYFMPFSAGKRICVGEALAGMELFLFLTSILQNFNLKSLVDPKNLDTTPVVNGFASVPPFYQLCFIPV
Chain of Cytochrome P450 1A2 (Homo sapiens) (P05177 whole entry, looked up): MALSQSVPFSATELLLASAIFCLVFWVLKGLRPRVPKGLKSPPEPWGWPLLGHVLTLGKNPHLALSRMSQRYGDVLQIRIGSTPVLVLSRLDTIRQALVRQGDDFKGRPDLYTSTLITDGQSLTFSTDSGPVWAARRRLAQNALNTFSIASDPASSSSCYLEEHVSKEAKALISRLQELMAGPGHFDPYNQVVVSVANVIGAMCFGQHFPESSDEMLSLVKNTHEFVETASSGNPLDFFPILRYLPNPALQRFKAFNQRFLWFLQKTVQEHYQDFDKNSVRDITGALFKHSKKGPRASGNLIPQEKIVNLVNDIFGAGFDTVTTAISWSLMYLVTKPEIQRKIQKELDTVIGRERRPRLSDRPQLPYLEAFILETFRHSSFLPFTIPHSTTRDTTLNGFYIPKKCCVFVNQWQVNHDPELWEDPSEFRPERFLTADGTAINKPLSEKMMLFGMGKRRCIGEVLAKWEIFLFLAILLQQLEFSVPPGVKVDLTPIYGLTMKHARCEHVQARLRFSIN
Chain of Acetylcholinesterase (Homo sapiens) (P22303 whole entry, looked up): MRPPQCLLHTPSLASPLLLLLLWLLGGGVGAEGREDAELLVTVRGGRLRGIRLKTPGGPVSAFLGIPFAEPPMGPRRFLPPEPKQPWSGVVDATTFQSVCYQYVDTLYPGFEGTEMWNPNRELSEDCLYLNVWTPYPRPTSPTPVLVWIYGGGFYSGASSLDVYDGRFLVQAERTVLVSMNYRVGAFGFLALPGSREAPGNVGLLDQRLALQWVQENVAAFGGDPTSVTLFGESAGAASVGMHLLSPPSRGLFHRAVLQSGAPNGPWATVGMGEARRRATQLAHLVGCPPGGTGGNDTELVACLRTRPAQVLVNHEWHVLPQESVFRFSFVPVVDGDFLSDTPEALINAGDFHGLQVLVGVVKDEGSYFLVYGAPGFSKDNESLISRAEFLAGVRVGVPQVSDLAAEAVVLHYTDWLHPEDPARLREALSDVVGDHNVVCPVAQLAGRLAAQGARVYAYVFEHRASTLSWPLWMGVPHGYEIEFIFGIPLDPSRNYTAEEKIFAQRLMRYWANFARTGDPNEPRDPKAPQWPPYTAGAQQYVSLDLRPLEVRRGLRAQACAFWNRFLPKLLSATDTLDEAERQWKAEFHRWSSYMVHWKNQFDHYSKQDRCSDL
Chain of Cytochrome P450 2C19 (Homo sapiens) (P33261 whole entry, looked up): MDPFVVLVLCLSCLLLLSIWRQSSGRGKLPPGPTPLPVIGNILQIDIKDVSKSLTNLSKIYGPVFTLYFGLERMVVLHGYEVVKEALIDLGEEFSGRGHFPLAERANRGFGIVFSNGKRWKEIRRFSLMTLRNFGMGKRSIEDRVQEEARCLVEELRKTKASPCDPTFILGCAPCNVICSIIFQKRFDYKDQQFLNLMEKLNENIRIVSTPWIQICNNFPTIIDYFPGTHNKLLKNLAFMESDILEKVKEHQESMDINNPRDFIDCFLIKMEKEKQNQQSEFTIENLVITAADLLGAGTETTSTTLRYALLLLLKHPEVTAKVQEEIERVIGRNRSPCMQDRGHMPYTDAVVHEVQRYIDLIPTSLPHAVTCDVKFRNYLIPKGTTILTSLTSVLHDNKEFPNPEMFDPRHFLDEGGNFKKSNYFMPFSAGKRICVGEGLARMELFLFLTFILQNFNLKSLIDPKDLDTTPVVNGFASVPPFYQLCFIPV
Chain of Cytochrome P450 2D6 (Homo sapiens) (P10635 whole entry, looked up): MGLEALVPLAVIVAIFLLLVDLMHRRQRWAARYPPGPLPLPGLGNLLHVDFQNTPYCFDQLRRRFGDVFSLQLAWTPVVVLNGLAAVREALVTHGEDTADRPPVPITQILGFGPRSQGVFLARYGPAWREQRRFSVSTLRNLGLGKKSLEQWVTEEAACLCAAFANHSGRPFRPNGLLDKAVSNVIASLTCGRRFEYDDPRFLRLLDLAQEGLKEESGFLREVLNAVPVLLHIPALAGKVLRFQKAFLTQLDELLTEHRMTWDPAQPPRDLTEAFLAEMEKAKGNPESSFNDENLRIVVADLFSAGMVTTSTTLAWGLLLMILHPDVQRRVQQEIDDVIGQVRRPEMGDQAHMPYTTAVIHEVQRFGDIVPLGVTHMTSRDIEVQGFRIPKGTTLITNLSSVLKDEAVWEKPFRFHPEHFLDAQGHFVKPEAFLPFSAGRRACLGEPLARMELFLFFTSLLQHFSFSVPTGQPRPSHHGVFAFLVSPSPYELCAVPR
Chain of Voltage-gated inwardly rectifying potassium channel KCNH2 (Homo sapiens) (Q12809 whole entry, looked up): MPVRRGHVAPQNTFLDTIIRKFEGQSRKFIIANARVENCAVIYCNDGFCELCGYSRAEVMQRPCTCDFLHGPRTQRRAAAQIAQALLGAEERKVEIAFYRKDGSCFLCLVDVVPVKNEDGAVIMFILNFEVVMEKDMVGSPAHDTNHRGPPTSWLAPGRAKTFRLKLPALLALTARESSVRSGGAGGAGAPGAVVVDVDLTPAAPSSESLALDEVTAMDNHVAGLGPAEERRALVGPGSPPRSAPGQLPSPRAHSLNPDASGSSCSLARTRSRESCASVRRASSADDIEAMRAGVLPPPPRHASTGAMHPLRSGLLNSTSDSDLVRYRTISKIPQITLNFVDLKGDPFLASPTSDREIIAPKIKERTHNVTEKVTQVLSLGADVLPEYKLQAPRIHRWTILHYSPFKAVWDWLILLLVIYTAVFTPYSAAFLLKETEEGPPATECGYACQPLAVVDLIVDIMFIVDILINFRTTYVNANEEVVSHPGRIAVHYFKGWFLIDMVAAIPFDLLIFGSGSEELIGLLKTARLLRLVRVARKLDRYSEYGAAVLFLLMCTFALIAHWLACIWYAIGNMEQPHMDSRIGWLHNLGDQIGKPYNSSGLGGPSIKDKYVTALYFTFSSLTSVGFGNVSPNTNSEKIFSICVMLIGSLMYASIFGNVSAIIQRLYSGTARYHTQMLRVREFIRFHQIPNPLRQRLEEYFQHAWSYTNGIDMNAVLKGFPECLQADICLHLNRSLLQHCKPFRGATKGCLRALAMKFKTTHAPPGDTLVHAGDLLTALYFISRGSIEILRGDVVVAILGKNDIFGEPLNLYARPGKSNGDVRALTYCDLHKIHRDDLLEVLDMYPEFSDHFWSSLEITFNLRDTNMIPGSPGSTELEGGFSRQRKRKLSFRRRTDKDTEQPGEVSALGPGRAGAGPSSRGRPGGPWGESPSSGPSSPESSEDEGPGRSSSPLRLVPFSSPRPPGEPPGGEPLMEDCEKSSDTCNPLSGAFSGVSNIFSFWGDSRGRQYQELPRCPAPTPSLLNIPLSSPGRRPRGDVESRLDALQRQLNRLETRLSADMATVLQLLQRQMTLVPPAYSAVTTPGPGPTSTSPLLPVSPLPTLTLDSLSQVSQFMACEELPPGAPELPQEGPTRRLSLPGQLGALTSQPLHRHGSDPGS
Chain of Cytochrome P450 3A4 (Homo sapiens) (P08684 whole entry, looked up): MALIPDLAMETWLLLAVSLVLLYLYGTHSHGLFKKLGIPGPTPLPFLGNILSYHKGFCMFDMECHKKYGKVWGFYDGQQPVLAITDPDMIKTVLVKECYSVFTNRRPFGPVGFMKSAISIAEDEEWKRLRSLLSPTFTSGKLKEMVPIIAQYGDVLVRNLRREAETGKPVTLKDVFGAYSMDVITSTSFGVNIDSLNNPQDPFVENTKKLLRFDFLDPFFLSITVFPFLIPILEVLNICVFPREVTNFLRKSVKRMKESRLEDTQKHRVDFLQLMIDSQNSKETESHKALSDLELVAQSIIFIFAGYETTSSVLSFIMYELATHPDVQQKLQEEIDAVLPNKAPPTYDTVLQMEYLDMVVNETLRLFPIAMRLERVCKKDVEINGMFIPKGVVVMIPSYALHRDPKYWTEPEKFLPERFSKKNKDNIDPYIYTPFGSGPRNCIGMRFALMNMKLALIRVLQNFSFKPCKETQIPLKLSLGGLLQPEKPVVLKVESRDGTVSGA

| Compound | Potency [1] | Potency [2] | Potency [3] | Potency [4] | Potency [5] | Potency [6] | Potency [7] | Potency [8] | Potency [9] | Potency [10] |
| --- | --- | --- | --- | --- | --- | --- | --- | --- | --- | --- |
| CCCCCCCCCCCOC(=O)c1ccccc1C(=O)OCCCCCCCCCCC | inactive | inactive | inactive | inactive | inactive | inactive | inactive | inactive | inactive |  |
| CCN(CC)N=O | inactive | inactive | inactive | inactive | 22.6 µM (active) | inactive | inactive | inactive | inactive |  |
| CC(C)Oc1cc(-n2nc(C(C)(C)C)oc2=O)c(Cl)cc1Cl | inactive | inactive | inactive | inactive | 7 µM (active) and 3.99 µM (active) | 27.9 µM (active) and 25.2 µM (active) | 1.4 µM (active) and 2.83 µM (active) |  |  |  |
| CC1(C)C(C=C(Cl)Cl)C1C(=O)OC(C#N)c1cccc(Oc2ccccc2)c1 (stereo not drawn) | inactive |  | inactive | inactive | 17.8 µM (active) and 24.5 µM (active) | 5.64 µM (active) and 12.3 µM (active) | inactive | inactive |  | inactive |
| O=S(=O)(Oc1ccc(Cl)cc1)c1ccc(Cl)cc1 | inactive | inactive | inactive | 16.1 µM (active) and 28.3 µM (active) | 114 nM (active) and 126 nM (active) | 32.1 µM (active) and 25.2 µM (active) | 2.87 µM (active) and 4.48 µM (active) | 24.5 µM (active) |  |  |
| CCOc1cc(C=O)ccc1O | inactive | inactive | inactive | inactive | inactive | inactive | 40 µM (active) and 39.9 µM (active) | inactive | inactive |  |
| COP(=S)(OC)Oc1cc(Cl)c(Cl)cc1Cl | inactive | inactive | inactive | inactive | 19.9 µM (active) and 7.76 µM (active) | 9.95 µM (active) and 7.76 µM (active) | 15.8 µM (active) and 11 µM (active) | inactive |  |  |
| O=C(Nc1ccc(Br)cc1)c1cc(Br)cc(Br)c1O | inactive | inactive | inactive | 79.6 µM (active) and inactive | inactive | 35.5 µM (active) and 17.8 µM (active) and 15.5 µM (active) | 2.82 µM (active) and 35.6 µM (active) and 17.4 µM (active) | inactive |  |  |
| C#C[C@]1(O)CC[C@H]2[C@@H]3CCC4=CC(=O)CC[C@]4(C)[C@H]3CC[C@@]21C | inactive |  | inactive | inactive | 6.33 µM (active) and 1.38 µM (active) |  |  |  |  | inactive |
| CCCCC(CC)COC(=O)c1ccc(C(=O)OCC(CC)CCCC)c(C(=O)OCC(CC)CCCC)c1 (stereo not drawn) | inactive | inactive | inactive | inactive | inactive | inactive | inactive | inactive |  |  |
| CC(C)=CC1C(C(=O)OCc2coc(Cc3ccccc3)c2)C1(C)C (stereo not drawn) | inactive |  | inactive | inactive | 8.95 µM (active) and 6.32 µM (active) | 7.98 µM (active) and 3.55 µM (active) | 28.2 µM (active) | inactive |  | inactive |
| CC(C)(C)c1ccccc1O | inactive | inactive | inactive | inactive | inactive | inactive |  | inactive |  |  |
| COC(=O)c1sccc1S(=O)(=O)NC(=O)Nc1nc(C)nc(OC)n1 | inactive | inactive | inactive | inactive | 81.3 µM (active) | inactive | inactive | inactive |  |  |
| CCC(=O)O[C@H]1CC[C@H]2[C@@H]3CCC4=CC(=O)CC[C@]4(C)[C@H]3CC[C@]12C | inactive |  | inactive | inactive | 17.8 µM (active) and inactive | 25.2 µM (active) and 30.9 µM (active) | inactive | 34.7 µM (active) |  | inactive |
| O=P(O)(O)CCCl | 40.7 µM (active) and 39.8 µM (active) | inactive | inactive | inactive | inactive | inactive | inactive | inactive | inactive |  |
| C[C@]12CCC(=O)C(O)=C1CC[C@@H]1[C@@H]2CC[C@]2(C)C(=O)CC[C@@H]12 | inactive | inactive | inactive | 31.7 µM (active) | 20 µM (active) |  | inactive | inactive |  |  |
| CCN(N=O)C(N)=O | inactive |  | inactive | inactive | 69.7 µM (active) and inactive | inactive | inactive | inactive |  | inactive |
| Nc1ccncc1 | inactive | inactive | inactive | inactive | inactive |  |  | inactive | inactive |  |
| CCOP(=S)(OCC)O/N=C(\C#N)c1ccccc1 | 63.3 µM (active) and 17.4 µM (active) | 56.4 µM (active) | 1.78 µM (active) and 1.55 µM (active) | 35.6 µM (active) | 224 nM (active) and 347 nM (active) | 2 µM (active) and 2.19 µM (active) | 1.42 µM (active) and 1.23 µM (active) | inactive |  |  |
| Cc1cccc(N)c1N | inactive | inactive | inactive | 61.2 µM (active) and 17.8 µM (active) | 38.6 µM (active) and 35.6 µM (active) | 34.4 µM (active) and 35.6 µM (active) | 7.7 µM (active) and 14.2 µM (active) | inactive | 3.86 µM (active) and 11.2 µM (active) |  |
